Inconclusive results are not listed. Active and inactive are the calls of the source. The call rests on the fitted dose curve; in most records, active means well fitted curve in the direction sought with a large enough effect; inconclusive means small, poorly fitted or top-dose-only effect, or another doubt; inactive means no such curve, though single readings can be large; an effect the other way counts as inactive or inconclusive.
Tests used:
[1] = target: Glutathione peroxidase 1 (Homo sapiens) (UniProt P07203); assay: Primary qHTS Assay for Inhibitors of Recombinant Selenoprotein Glutathione Peroxidase 1 (GPX1) (AID 1845191); conditions: recombinant GPX1, GR-coupled NADPH fluorescence, 15 min; series mostly up to 48.8 µM; further: nearly all actives have a fitted effect of over 65% in size
Method in brief: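 Recombinant GPX1 (10 nM final) was preincubated with compound for 30 min at room temperature, then reacted with 1 mM GSH, 0.5 mM CHP, 0.5 mM NADPH and 100 nM glutathione reductase; NADPH fluorescence (340/450 nm) was read at 0 and 15 min.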

[2] = target: Luciferin 4-monooxygenase (Photinus pyralis) (UniProt P08659); assay: Primary firefly luciferase (FLuc) qHTS assay for identification of artifact compounds. (AID 1845220); conditions: purified firefly luciferase, luminescence, 5 min; series mostly up to 54.1 µM; further: nearly all actives have a fitted effect of over 60% in size;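 on activity change, negative = inhibition: plate controls were DMSO vehicle for no effect and no enzyme for full effect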
Method in brief: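 Reaction readout was CCD-imaged luminescence, taken 5 min after adding 10 nM purified firefly enzyme to compound-treated wells holding 10 uM luciferin and ATP in pH 7.6 buffer.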

[3] = Primary fluorescence-based thiol-reactive (MSTI) qHTS assay for identification of artifact compounds. (AID 1845221); conditions: MSTI thiol-reactivity probe, 1 h; series mostly up to 53.8 µM;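 further: thiol-reactive compounds lower the probe fluorescence signal; nearly all actives have a fitted effect of over 65% in size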
Method in brief: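 qHTS titration of compound; 4 uM MSTI, PBS pH 7.4, 2% DMSO; 1 h RT, dark; fluorescence 525/598 nm; normalized to Acetyl-MSTI and MSTI; 4-parameter Hill fit.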

[4] = test system: Nanoluciferase (engineered Oplophorus gracilirostris luciferase); assay: Primary Nanoluciferase (NLuc) qHTS assay for identification of artifact compounds. (AID 1845222); conditions: NLuc-conditioned medium, Nano-Glo luminescence, 5 min; series mostly up to 54.1 µM;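 further: NLuc secreted into diluted conditioned medium of S16 cells; 0% = DMSO and -100% = no enzyme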
Method in brief: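 Concentration-response data were obtained by luminescence after 5 min with Nano-Glo substrate at 1:100. The enzyme was diluted S16 NLuc-expressing cell medium, preincubated with compound for 15 min at RT. Curves were fitted with a 4-parameter Hill model.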

[5] = Primary redox qHTS assay for identification of artifact compounds. (AID 1845223); conditions: Amplex Red/HRP redox cycling with DTT, fluorescence; series mostly up to 53.8 µM;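 further: 0% = DMSO and 100% = reference compound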
Method in brief: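 Amplex Red (25 uM) and HRP (250 mU/mL) in HBSS, with compounds for 15 min, then 250 uM DTT for 30 min, room temperature, dark. Fluorescence 525/598 nm read; normalized to DMSO and 10 uM DA3003; Hill fit.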

[6] = target: Phospholipid hydroperoxide glutathione peroxidase GPX4 (Homo sapiens) (UniProt P36969); assay: Primary qHTS Assay for Inhibitors of Recombinant Selenoprotein Glutathione Peroxidase 4 (GPX4) (AID 1845192); conditions: recombinant GPX4, GR-coupled NADPH fluorescence, 15 min; series mostly up to 50 µM; further: nearly all actives have a fitted effect of over 65% in size; further: potency means the concentration at half of the fitted maximal effect; on activity change, negative = inhibition: on the % scale 0 is the no-effect control and ±100 the full control effect
Method in brief: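 GR-coupled readout: 100 nM GR, 1 mM GSH, 0.5 mM NADPH; NADPH fluorescence (ex 340/em 450 nm) read at t=0 and after 15 min RT. GPX4 200 nM, preincubated 30 min with compound; substrate 0.5 mM CHP.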

[7] = target: Cytochrome P450 2D6 (Homo sapiens) (UniProt P10635); assay: qHTS for inhibitors of CYP2D6 against the NCATS DSHEA and TCM libraries (AID 1919972); conditions: CYP2D6 enzymatic inhibition, luminescence qHTS; series mostly up to 34.1 µM; further: on the % scale 0 is the no-effect control and ±100 the full control effect
Method in brief: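 Steps: enzyme plus luciferin substrate dispensed; test substances pinned; 15 min RT; 1x NADPH regenerating solution added, 30–45 min RT protected from light; detection reagent, 30 min RT; luminescence measured. Minus-enzyme wells as background.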

[8] = target: Cytochrome P450 3A4 (Homo sapiens) (UniProt P08684); assay: qHTS for inhibitors of CYP3A4 against the NCATS DSHEA and TCM libraries (AID 1919971); conditions: recombinant CYP3A4 enzyme activity, luminescence qHTS; series mostly up to 34.1 µM;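 further: on the % scale 0 is the no-effect control and ±100 the full control effect; inhibition lowers luminescence from luciferin made by CYP3A4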
Method in brief: (§1)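 Luminescent P450-Glo readout. Enzyme plus pro-luciferin substrate in manufacturer buffer (typically 100 mM KPO4); 15 min RT preincubation; 1x NADPH regenerating system, 30-45 min RT in the dark; detection reagent 30 min.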

[9] = target: Cytochrome P450 2C9 (Homo sapiens) (UniProt P11712); assay: qHTS for inhibitors of CYP2C9 against the NCATS DSHEA and TCM libraries (AID 1919973); conditions: recombinant CYP2C9 enzyme activity, luminescence; series mostly up to 34.1 µM; further: potency means the concentration at half of the fitted maximal effect;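 on activity change, negative = inhibition: luminogenic pro-luciferin CYP2C9 substrate turned into luciferin with NADPH regeneration; on the % scale 0 is the no-effect control and ±100 the full control effect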
Method in brief: as §1

[10] = target: Cytochrome P450 2C19 (Homo sapiens) (UniProt P33261); assay: qHTS for inhibitors of CYP2C19 against the NCATS DSHEA and TCM libraries (AID 1919974); conditions: CYP2C19 enzyme inhibition, luminescence qHTS; series mostly up to 34.1 µM;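 further: luminescence from luciferin released by CYP2C19 oxidation of a pro-luciferin substrate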; further: potency means the concentration at half of the fitted maximal effect; on activity change, negative = inhibition: on the % scale 0 is the no-effect control and ±100 the full control effect
Method in brief: as §1

Cytochrome P450 3A4 (Homo sapiens), sequence (P08684 whole entry, looked up): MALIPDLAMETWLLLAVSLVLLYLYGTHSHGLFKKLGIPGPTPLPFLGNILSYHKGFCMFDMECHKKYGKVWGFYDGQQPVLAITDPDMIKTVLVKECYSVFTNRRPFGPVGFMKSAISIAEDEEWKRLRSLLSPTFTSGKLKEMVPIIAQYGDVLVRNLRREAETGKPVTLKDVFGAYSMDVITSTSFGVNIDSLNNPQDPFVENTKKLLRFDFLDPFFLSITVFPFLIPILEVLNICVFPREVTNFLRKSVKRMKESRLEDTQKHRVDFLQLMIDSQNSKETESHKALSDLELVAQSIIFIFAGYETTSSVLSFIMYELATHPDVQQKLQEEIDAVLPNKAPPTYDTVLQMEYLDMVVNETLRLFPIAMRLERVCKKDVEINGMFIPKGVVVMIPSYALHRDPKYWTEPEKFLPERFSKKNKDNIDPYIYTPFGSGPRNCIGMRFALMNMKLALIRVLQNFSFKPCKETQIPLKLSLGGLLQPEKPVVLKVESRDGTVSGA
Cytochrome P450 2D6 (Homo sapiens), sequence (P10635 whole entry, looked up): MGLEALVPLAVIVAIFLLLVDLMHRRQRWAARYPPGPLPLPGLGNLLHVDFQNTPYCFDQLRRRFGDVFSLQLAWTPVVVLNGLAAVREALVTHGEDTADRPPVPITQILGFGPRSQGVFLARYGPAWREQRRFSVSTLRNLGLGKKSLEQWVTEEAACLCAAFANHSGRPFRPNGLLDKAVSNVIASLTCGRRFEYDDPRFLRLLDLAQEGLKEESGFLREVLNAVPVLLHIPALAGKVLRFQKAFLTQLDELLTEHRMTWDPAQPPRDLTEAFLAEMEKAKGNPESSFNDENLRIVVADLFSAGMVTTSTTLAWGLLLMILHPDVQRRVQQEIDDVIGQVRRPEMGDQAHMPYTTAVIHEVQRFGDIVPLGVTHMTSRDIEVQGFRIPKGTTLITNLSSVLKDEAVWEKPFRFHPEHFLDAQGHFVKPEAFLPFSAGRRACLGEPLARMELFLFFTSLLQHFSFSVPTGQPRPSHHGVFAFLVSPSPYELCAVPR
Phospholipid hydroperoxide glutathione peroxidase GPX4 (Homo sapiens), sequence (P36969 whole entry, looked up): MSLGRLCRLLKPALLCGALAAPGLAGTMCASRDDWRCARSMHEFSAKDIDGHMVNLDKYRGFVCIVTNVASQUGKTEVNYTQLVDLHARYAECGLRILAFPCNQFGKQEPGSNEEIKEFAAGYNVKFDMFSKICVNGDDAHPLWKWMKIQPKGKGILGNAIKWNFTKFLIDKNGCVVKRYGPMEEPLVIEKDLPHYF
Glutathione peroxidase 1 (Homo sapiens), sequence (P07203 whole entry, looked up): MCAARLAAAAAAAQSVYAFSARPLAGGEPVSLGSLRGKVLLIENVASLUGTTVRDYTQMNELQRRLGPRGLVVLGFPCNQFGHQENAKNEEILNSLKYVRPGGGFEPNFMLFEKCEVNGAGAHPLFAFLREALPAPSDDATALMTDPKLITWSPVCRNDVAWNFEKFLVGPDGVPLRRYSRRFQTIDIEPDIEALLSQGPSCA
Cytochrome P450 2C9 (Homo sapiens), sequence (P11712 whole entry, looked up): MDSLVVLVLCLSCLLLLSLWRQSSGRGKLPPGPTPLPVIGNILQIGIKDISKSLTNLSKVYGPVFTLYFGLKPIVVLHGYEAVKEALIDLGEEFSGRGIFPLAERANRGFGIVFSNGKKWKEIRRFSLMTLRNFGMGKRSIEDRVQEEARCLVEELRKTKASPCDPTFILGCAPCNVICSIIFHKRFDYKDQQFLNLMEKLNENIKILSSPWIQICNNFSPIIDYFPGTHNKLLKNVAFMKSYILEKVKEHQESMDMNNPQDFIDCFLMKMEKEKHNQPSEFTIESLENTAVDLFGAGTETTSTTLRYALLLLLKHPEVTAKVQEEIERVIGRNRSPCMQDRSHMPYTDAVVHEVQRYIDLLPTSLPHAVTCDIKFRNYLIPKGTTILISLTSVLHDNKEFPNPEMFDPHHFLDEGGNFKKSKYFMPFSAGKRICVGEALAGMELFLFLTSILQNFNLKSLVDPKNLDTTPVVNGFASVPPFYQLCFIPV
Cytochrome P450 2C19 (Homo sapiens), sequence (P33261 whole entry, looked up): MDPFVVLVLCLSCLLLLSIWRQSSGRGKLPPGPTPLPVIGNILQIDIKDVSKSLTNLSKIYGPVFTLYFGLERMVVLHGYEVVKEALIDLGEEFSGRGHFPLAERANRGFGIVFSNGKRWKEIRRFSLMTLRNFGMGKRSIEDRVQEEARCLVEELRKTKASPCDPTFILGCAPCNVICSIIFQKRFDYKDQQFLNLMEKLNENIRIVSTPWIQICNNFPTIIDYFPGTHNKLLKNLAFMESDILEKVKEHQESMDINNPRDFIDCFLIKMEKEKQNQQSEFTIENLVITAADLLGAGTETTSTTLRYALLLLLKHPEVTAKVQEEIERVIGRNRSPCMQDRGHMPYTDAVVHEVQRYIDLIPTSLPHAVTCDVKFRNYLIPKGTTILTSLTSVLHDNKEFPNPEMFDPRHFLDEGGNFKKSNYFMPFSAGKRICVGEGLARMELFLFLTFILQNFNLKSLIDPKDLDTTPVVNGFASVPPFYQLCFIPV

C=C1[C@H](CO)[C@@H](O)C[C@@H]1n1cnc2c(=O)[nH]c(N)nc21
inactive: Potency [1] | outcome [2] | outcome [3] | outcome [4] | outcome [5]

CCCCCCCCCC(=O)NO
inactive: Potency [1] | Potency [6]

Oc1ccc(/C=C/c2cc(O)cc(O)c2)cc1
inactive: Potency [1] | Potency [6] | outcome [7]

C[C@H]1O[C@@H](O[C@H]2[C@@H](O)C[C@H](O[C@H]3[C@@H](O)C[C@H](O[C@H]4CC[C@@]5(C)[C@H](CC[C@@H]6[C@@H]5C[C@@H](O)[C@]5(C)[C@@H](C7=CC(=O)OC7)CC[C@]65O)C4)O[C@@H]3C)O[C@@H]2C)C[C@H](O)[C@@H]1O
inactive: Potency [1] | outcome [2] | outcome [3] | outcome [4] | outcome [5]

COC1=C(OC)C(=O)C(C/C=C(\C)CC/C=C(\C)CC/C=C(\C)CC/C=C(\C)CC/C=C(\C)CC/C=C(\C)CC/C=C(\C)CC/C=C(\C)CC/C=C(\C)CCC=C(C)C)=C(C)C1=O
inactive: Potency [1] | Potency [6] | outcome [8] | outcome [7] | Potency [9] | Potency [10]

C[C@]12CC[C@@H]3c4ccc(OC(=O)c5ccccc5)cc4CC[C@H]3[C@@H]1CC[C@@H]2O
inactive: Potency [1] | Potency [6] | outcome [2] | outcome [4] | outcome [5]

S=C1SCN(Cc2ccccc2)CN1Cc1ccccc1
active: Potency [6] 15.8 µM

CCCCC/C=C\C/C=C\C/C=C\CCCCC(=O)O
active: Potency [6] 8.91 µM
inactive: Potency [1] | activity change, negative = inhibition [8] 10.3% [at 4.27 µM] | activity change, negative = inhibition [7] 3.71% [at 4.27 µM] | activity change, negative = inhibition [9] -2.07% [at 4.27 µM] | activity change, negative = inhibition [10] 19.3% [at 4.27 µM]

CC(C)(C)c1ccc(CN2CCN(C(c3ccccc3)c3ccc(Cl)cc3)CC2)cc1 (stereo not drawn)
inactive: Potency [1] | Potency [6] | outcome [2] | outcome [3] | outcome [4] | outcome [5]

C=C1CC[C@H](O)C/C1=C\C=C1/CCC[C@]2(C)[C@@H]([C@H](C)CCCC(C)C)CC[C@@H]12
inactive: Potency [1] | Potency [6]
active: Potency [9] 25.1 µM | Potency [10] 25.1 µM

CC1=CCC2CC1C2(C)C (stereo not drawn)
inactive: outcome [8] | outcome [7] | Potency [9]

COc1ccc(C[C@H](C)NC[C@@H](O)c2ccc(O)c(NC=O)c2)cc1
inactive: Potency [1] | Potency [6] | outcome [2] | outcome [3] | outcome [4] | outcome [5]

CC(=O)Nc1ccc(NC(=S)NC(=O)c2ccc(C(C)(C)C)cc2)cc1
inactive: Potency [1] | Potency [6] | outcome [2] | outcome [3] | outcome [4] | outcome [5]

Source: PubChem BioAssay (NCATS)
